The record followed here is PubChem BioAssay (NCI).

Among the test systems are NCI-H23 lung; NCI-H226 lung; NCI-H322M lung; HOP-62 NSCLC; NCI-H460 lung; HOP-92 NSCLC; NCI-H522 lung; A549/ATCC NSCLC; 786-0 renal; COLO 205 colon; DU-145 prostate; K-562 leukemia; MALME-3M melanoma; MDA-MB-231 breast; RXF 393 renal; SF-268 CNS; SF-295 CNS; SF-539 CNS; UACC-257 melanoma; M14 melanoma.
What all share (assay): NCI-60 one-dose screen, 48 h (100 = growth as untreated, 0 = no growth, -100 = all killed)
Conditions in all cases: 10 µM unless noted

About 83,000 compounds went through this panel and 20% of them were active in at least one assay; those are over-represented in the sample as a whole.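 Cells were grown in 96-well plates and exposed to the test compound at a single concentration for 48 hours; results are reported as percent growth, with values below 10 considered active.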 A number with no mark means an inactive call. The source made the active and inactive calls.

Turning to `Cc1cccc(NC(=O)Cn2cc(CN3CCN(c4ccnc5cc(Cl)ccc45)CC3)nn2)c1`, the growth with NCI-H23 lung was 89.4%; in the test with NCI-H226 lung, 75.5%; with NCI-H322M lung, 93.1%; in the test on HOP-62 NSCLC it was 80.1%; in the test with NCI-H460 lung it was 94%; in the test on HOP-92 NSCLC it was 56.3%. Moreover, the growth in the test on NCI-H522 lung was 80.3%; in the test with A549/ATCC NSCLC, 94.1%; in the test on 786-0 renal, 101%; in the test on COLO 205 colon, 98.6%; in the test on DU-145 prostate it was 106%; in the test on K-562 leukemia, 71.6%. For the same molecule, the growth in the test on MALME-3M melanoma is 92.5%; with MDA-MB-231 breast it was 78.2%; with RXF 393 renal it was 90.7%; with SF-268 CNS, 81.8%; with SF-295 CNS it was 93.7%; in the test on SF-539 CNS, 93.4%. Moreover, the growth is 105% in the test on UACC-257 melanoma and 92.5% in the test on M14 melanoma.

As to `S=c1ccnc[nH]1`, the growth with NCI-H23 lung is 103%; with NCI-H226 lung it was 107%; in the test on NCI-H322M lung, 114%; in the test on HOP-62 NSCLC it was 109%; with NCI-H460 lung, 105%; with HOP-92 NSCLC it was 76.2%. Also, the growth is 65.8% in the test on NCI-H522 lung; 98.2% with A549/ATCC NSCLC; 89.7% in the test with 786-0 renal; 102% with COLO 205 colon; 116% in the test with DU-145 prostate; 113% in the test with K-562 leukemia. In addition, the growth with MALME-3M melanoma is 123%; in the test on MDA-MB-231 breast, 115%; with RXF 393 renal, 128%; with SF-268 CNS, 113%; in the test with SF-295 CNS, 115%; in the test with SF-539 CNS, 100%. The growth is 105% with UACC-257 melanoma and 96.6% with M14 melanoma.

On to `O=C1NC(=O)C(c2coc3cc(Br)ccc23)=C1c1c[nH]c2ccccc12`, for which the growth is 77.5% in the test on NCI-H23 lung; 67.2% in the test on NCI-H226 lung; 77.7% with NCI-H322M lung; 38.9% with HOP-62 NSCLC; 19.5% in the test on NCI-H460 lung; 70.4% in the test with HOP-92 NSCLC. In addition, the growth in the test on NCI-H522 lung is 51.1%; with A549/ATCC NSCLC, 33.5%; with 786-0 renal, 69.5%; in the test with COLO 205 colon it was 35.1%; in the test on DU-145 prostate it was 65.1%; in the test with K-562 leukemia it was 11.5%. In addition, the growth in the test with MALME-3M melanoma is 66.2%; in the test on MDA-MB-231 breast, 59.4%; in the test on RXF 393 renal it was 75.3%; in the test on SF-268 CNS, 43.1%; in the test on SF-295 CNS, 71.1%; in the test on SF-539 CNS, 64.7%. For the same molecule, the growth was 72% with UACC-257 melanoma and 31.5% in the test with M14 melanoma.

With `CC(C)=CC(=O)N[C@H]1CC[C@]2(C)C3CC[C@]4(C)C(C(C)N(C)C)=CCC4C3CCC2[C@H]1O` (stereo not given in full), the growth is 65% in the test on NCI-H23 lung; 99.6% in the test with NCI-H226 lung; 57.5% in the test on NCI-H322M lung; 66.6% with HOP-62 NSCLC; 18.6% with NCI-H460 lung; 41% with HOP-92 NSCLC. Besides, the growth in the test on NCI-H522 lung is 89.4%; with A549/ATCC NSCLC it was 75.5%; in the test with 786-0 renal it was 48.2%; in the test with COLO 205 colon, -14.9% (active); in the test with DU-145 prostate it was 71.9%; with K-562 leukemia, 19.5%. The growth in the test with MALME-3M melanoma is -27.3% (active); in the test with MDA-MB-231 breast, 44.2%; with RXF 393 renal it was 26.8%; with SF-268 CNS, 9.05% (active); in the test with SF-295 CNS it was 59.2%; with SF-539 CNS, -32.2% (active). Besides, the growth in the test on UACC-257 melanoma was -26.8% (active); in the test on M14 melanoma, -56.3% (active).

In the case of `CCN1C2CCC1/C(=C\c1ccccc1)C(=O)/C2=C/c1ccccc1`, the growth with NCI-H23 lung was 32.5%; in the test on NCI-H226 lung it was 59.9%; with NCI-H322M lung it was 51.6%; in the test with HOP-62 NSCLC, 59.8%; with NCI-H460 lung, 51.5%; with HOP-92 NSCLC, 58.5%. Further, the growth was 41.3% in the test on NCI-H522 lung; 72.9% in the test with A549/ATCC NSCLC; 57.2% with 786-0 renal; 43.5% in the test on COLO 205 colon; 1.64% (active) in the test with DU-145 prostate; 32.1% in the test on K-562 leukemia. Further, the growth is 63.7% in the test with MALME-3M melanoma; 79.2% in the test on MDA-MB-231 breast; 48.9% in the test with RXF 393 renal; 42.8% in the test with SF-268 CNS; 48.4% in the test with SF-295 CNS; 45.4% in the test with SF-539 CNS. Further, the growth is 52.2% with UACC-257 melanoma and 48.2% with M14 melanoma.

Consider `c1cc(OCCN2CCCCC2)ccc1CNc1ccc2nc(CCC3CCCCC3)[nH]c2c1`, for which the growth with NCI-H23 lung was 73.8%; with NCI-H226 lung it was 36.2%; in the test on NCI-H322M lung, 74.6%; in the test on HOP-62 NSCLC, 54.2%; in the test with NCI-H460 lung, 33.6%; in the test on HOP-92 NSCLC, 26.7%. Moreover, the growth with NCI-H522 lung is 50.4%; in the test on A549/ATCC NSCLC, 42.3%; with 786-0 renal, -61% (active); in the test with COLO 205 colon, -66% (active); with DU-145 prostate, 59.9%; in the test with K-562 leukemia, -1.42% (active). For the same molecule, the growth in the test with MALME-3M melanoma is -85.9% (active); in the test with MDA-MB-231 breast, 9.11% (active); with RXF 393 renal, 11.9%; with SF-268 CNS, 57.6%; with SF-295 CNS, -38.6% (active); in the test on SF-539 CNS, -73.3% (active). The growth with UACC-257 melanoma and in the test with M14 melanoma was -75% (active) each time.

For the molecule `COc1ccc2c(c1)c(-c1nc(-c3ccc4ccccc4c3)cs1)cn2C`, the growth in the test on NCI-H23 lung was 87.1%; in the test on NCI-H226 lung it was 85.3%; with NCI-H322M lung, 85.1%; in the test on HOP-62 NSCLC it was 90.4%; in the test on NCI-H460 lung, 98.4%; in the test with HOP-92 NSCLC it was 93%. Besides, the growth in the test on NCI-H522 lung was 79.2%; in the test with A549/ATCC NSCLC, 82.6%; in the test on 786-0 renal it was 75.4%; in the test with COLO 205 colon it was 84%; in the test with DU-145 prostate, 103%; with K-562 leukemia, 67.7%. Moreover, the growth in the test with MALME-3M melanoma is 149%; with MDA-MB-231 breast it was 80.2%; with RXF 393 renal, 69.1%; with SF-268 CNS, 100%; with SF-295 CNS it was 104%; in the test on SF-539 CNS, 89%. Also, the growth was 94% in the test with UACC-257 melanoma and 96.9% in the test on M14 melanoma.

Regarding `Nc1c(Cl)cc(/C=C2\C=Cc3ccccc32)cc1Cl`, the growth in the test with NCI-H23 lung is 97.4%; with NCI-H226 lung, 98.7%; in the test on NCI-H322M lung, 106%; in the test with HOP-62 NSCLC, 102%; in the test on NCI-H460 lung it was 112%; in the test on HOP-92 NSCLC, 99.6%. Besides, the growth in the test with NCI-H522 lung was 93.1%; with A549/ATCC NSCLC, 92.7%; in the test on 786-0 renal, 102%; in the test with COLO 205 colon it was 102%; in the test with DU-145 prostate, 97.8%; in the test on K-562 leukemia, 100%. Also, the growth was 119% in the test with MALME-3M melanoma; 113% with MDA-MB-231 breast; 103% in the test with RXF 393 renal; 105% in the test on SF-268 CNS; 115% in the test with SF-295 CNS; 97.5% with SF-539 CNS. Also, the growth was 98.3% with UACC-257 melanoma and 105% in the test on M14 melanoma.
